# Screens as filed in PubChem BioAssay.
# Pf growth 48h: inhibits P. falciparum growth in the first generation, 48 h | actives 5.9% (n = 310,000) | Potency, µM (series often up to 28.7 µM), most hits filed as inhibitors | P. falciparum luciferase growth in erythrocytes, 48 h; active means well fitted inhibition curve with a large enough effect; inconclusive means small, poorly fitted or top-dose-only effect, or another doubt; inactive means no such curve, though single readings can be large or run the other way
#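 Growth was read as firefly luciferase luminescence after a 48 h, 37 C, 5% CO2 exposure of compounds to reporter-bearing P. falciparum cultures (0.1% parasitemia, 2% hematocrit final) in Albumax-supplemented RPMI 1640.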
# Pf growth 96h: inhibits malaria parasite growth, 96 h. P. falciparum luciferase reporter growth, 96 h. Potency, µM (doses to about 28.7 µM), hits mostly inhibitors. actives 6.9% (n = 320,000). AID 504834; active means well fitted inhibition curve with a large enough effect; inconclusive means small, poorly fitted or top-dose-only effect, or another doubt; inactive means no such curve, though single readings can be large or run the other way
#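 P. falciparum expressing integrated firefly luciferase grown in erythrocytes (2% hematocrit, 0.05% parasitemia final) with compounds for 96 hours at 37 C, 5% CO2. Growth inhibition read as loss of luminescence after adding luciferase detection reagent.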
# Shiga toxin inh: inhibitors of Shiga toxin in Vero cells; Vero cells, Shiga toxin protein synthesis inhibition reporter; inhibition, % at 38.7 µM; actives 9.2% (n = 290,000); AID 2315; in the data active means inhibition mostly above about 28%, no sharp cut-off; inactive means mostly below about 43%
# CHX counter: counter-screen for Shiga toxin inhibitors: cycloheximide protein synthesis inhibition; cell reporter, cycloheximide protein synthesis inhibition counterscreen; max response, %; actives 12% (n = 300,000); AID 2314; in the data active means max response mostly above about 13%, no sharp cut-off; inactive means mostly below about 14%; further: read at 38.3 µM for the half of the compounds with a filed dose
# SARS PLpro yeast: inhibitors of SARS-CoV papain-like protease in yeast; S. cerevisiae expressing SARS-CoV PLpro, growth rescue; Potency, µM (doses to about 32.9 µM), actives largely listed as activators; actives 0.19% (n = 330,000); AID 485353; further: nearly all actives have a fitted effect of over 55% in size
# NS1 inh: inhibitors of influenza NS1 protein function; Potency, µM (series often up to 46.1 µM); actives 0.4% (n = 270,000); further: actives are rising curves; nearly all actives have a fitted effect of over 50% in size
#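 OD600 was taken as the measure of yeast growth restored by compound in an NS1-expressing S. cerevisiae strain. Cells had been washed out of glucose medium and diluted 1:100 into galactose -URA medium, pH 6.0.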
# Hits are given with their value; . = inactive; ? = inconclusive; / = not tested or not shown. Only some compounds are listed: those with a hit (about 21% of all), similar ones and a draw of the others. Unless noted, the call rests on the fitted dose curve.
SMILES,Pf growth 48h,Pf growth 96h,Shiga toxin inh,CHX counter,SARS PLpro yeast,NS1 inh
COc1ccc(C(c2c(O)ccc3ccccc23)N2CCOCC2)c(OC)c1 (stereo unspecified),.,?,65,.,.,.
O=C(O)c1cc([N+](=O)[O-])ccc1C(=O)Nc1cccc([N+](=O)[O-])c1,.,.,.,.,.,.
O=C(Nc1ccc(S(=O)(=O)N2CCCCC2)cc1)C1CC(=O)N(Cc2ccccc2)C1 (stereo unspecified),13.1µM,?,/,/,.,/
CCOC(=O)c1cccc(NC(=O)C2(S(=O)(=O)c3ccc(C)cc3)CC2)c1,.,.,.,.,.,.
O=C(OCC#CCNc1nnc(-c2cccc3ccccc23)o1)c1cccs1,?,.,/,/,.,/
O=C(CS(=O)CC(=O)N(c1ccccc1)C(C(=O)NC1CCCCC1)c1ccco1)Nc1ccc(F)cc1 (stereo unspecified),?,7.38µM,.,.,.,.
Cc1ccc(NC(=O)CN2CCCC2c2cccs2)cc1S(=O)(=O)N1CCCCC1 (stereo unspecified),9.28µM,?,/,/,.,/
Clc1ncnc2scc(-c3ccc(Br)cc3)c12,0.83µM,0.33µM,.,.,.,.
Cc1c(C(=O)N2CCc3ccccc32)oc2ccccc12,.,.,68.5,55.0,.,.
Cc1ccc(S(=O)(=O)NC2CCCCCCC2)cc1,.,8.3µM,.,.,.,.
COc1ccc(C2CC(=O)Oc3c(C(CCN4CCCCC4)c4ccc(N(C)C)cc4)c(OC)cc(OC)c32)cc1 (stereo unspecified),?,9.28µM,.,.,.,.
C/C=C/c1ccc(OCCn2nnc3ccccc32)c(OC)c1,.,.,.,35,.,.
Cc1c(Cl)c([N+](=O)[O-])nn1CC(=O)NC(C)C1CC2CCC1C2 (stereo unspecified),.,/,.,.,.,.
O=C(N/N=C/c1cccnc1)c1ccccc1[N+](=O)[O-],.,.,.,.,.,.
O=C(COC(=O)c1ccccc1F)c1ccc(-n2nncc2-c2ccco2)cc1,/,?,.,21,.,.
CC(C(=O)N1CCCc2ccccc21)N1CCN(S(=O)(=O)c2ccccc2F)CC1 (stereo unspecified),?,?,.,.,.,.
O=C(Oc1ccc(/C=N/Nc2nc(N3CCCCC3)nc(N3CCCCC3)n2)cc1)c1ccco1,?,.,.,.,.,.
COC(=O)C1=C(C)NC(=O)/C1=C\c1cc(C)n(-c2cc(C)cc(C)c2)c1C,/,.,.,.,.,.
Cc1ccc(COC(=O)c2cccc(S(=O)(=O)N3CCCCCC3)c2)cc1,?,?,/,/,.,/
CCCCN1C(=O)/C(=C2/Sc3ccccc3N2C)S/C1=N\c1ncn[nH]1,7.38µM,.,.,.,.,.
COc1ccccc1OC(C)C(=O)Nc1ccccc1C(=O)NCc1cccnc1 (stereo unspecified),.,.,.,.,.,.
N#Cc1ccccc1NC(=O)C(=O)NCCc1csc(-c2ccc(F)cc2)n1,.,.,/,/,.,/
COc1ccc(-c2c(-c3cc(OC)cc(OC)c3)n(C)c3ccc(-c4ccc(OC)nc4)cc23)cc1,?,?,/,/,.,/
CCOc1ccccc1N=c1oc2cc(O)ccc2cc1C(=O)NCC1CCCO1 (stereo unspecified),?,/,.,.,.,.
O=C(/C=C/c1ccco1)Nc1nnc(-c2ccco2)s1,.,.,.,14.4,.,.
SMILES,Pf growth 48h,Pf growth 96h,Shiga toxin inh,CHX counter,SARS PLpro yeast,NS1 inh
Cc1nc2c(-c3ccc(F)cc3)cnn2c2c1CCC2,.,.,53,38,.,/
COC(=O)c1c(S(C)(=O)=O)nc(-c2ccccc2)[nH]c1=O,.,?,.,.,.,.
O=c1c2cccc(Cl)c2nc2n1Cc1ccccc1-2,.,.,.,18,.,.
Cc1cnc(C(=O)OCC(=O)c2ccc(Br)s2)cn1,?,.,/,/,.,/
O=NCc1ccc([N+](=O)[O-])o1,?,13µM,/,/,/,/
CCOC(=O)CSc1nnnn1-c1cc(OC)c(Cl)cc1OC,?,.,.,.,.,.
Cc1ccc(NC2=NC(c3ccc(C)cc3)n3c(nc(C)cc3=O)N2)cc1 (stereo unspecified),?,11.7µM,.,.,.,.
O=C(O)NCc1ccccc1 (tested in a mixture with another compound),/,/,/,/,/,.
Cc1nc2ncnn2c(C)c1CCC(=O)NCc1ccccc1,.,.,.,.,.,.
NS(=O)(=O)c1ccc(NC(=O)COC(=O)c2ncc(Cl)c(Cl)c2Cl)cc1,/,/,/,/,.,/
C=CCn1c(=O)c(C(=O)NCCc2ccc(Cl)cc2)c(O)c2cc(OC)c(OC)cc21,.,.,.,.,.,.
NNC(=O)c1cc2ccccc2cc1NS(=O)(=O)c1ccccc1,5.9µM,?,.,.,.,.
C=C1SC(=Nc2ccccc2Cl)N(C(=O)c2sc3ccccc3c2Cl)C1(C)C,?,?,99,50,.,.
COc1ccc(-c2nn(-c3ccccc3)cc2/C=C/C(=O)N2CCN(c3ccccn3)CC2)cc1,?,10µM,.,.,.,/
Cc1cccc(C(=O)Nc2cccc(C(=O)Nc3cc(C)ccn3)c2)c1,.,?,.,8.5,.,.
O=C(NC(=S)Nc1ccc(NC(=O)c2cccs2)cc1)c1cc2ccccc2o1,3.3µM,.,.,.,.,.
Cc1c(C#N)c2ccccc2n1CC(=O)N1CCCc2ccccc21,3.29µM,.,.,.,.,.
O=C(CSc1nnc(Cn2nnc(-c3ccccc3)n2)n1-c1ccccc1)Nc1ccc(F)cc1,9.3µM,/,.,.,.,.
Cc1ccc(-c2ocnc2C(=O)Nc2ccccc2NC(=O)c2ccccn2)cc1,2.1µM,.,.,.,.,.
Cc1noc(C)c1C(=O)Nc1nnc(CC(C)C)s1,.,.,.,.,.,.
CCOC(=O)c1c(S(=O)(=O)NCC2CCN(Cc3cccc(F)c3)CC2)c(C)n(C)c1C,.,.,.,.,.,.
O=C(O)CCCN1C(=O)/C(=C\c2ccco2)SC1=S,.,2.9µM,.,.,.,.
CCn1cc(C2C3=C(CC(C)(C)CC3=O)N(c3ccccc3)C3=C2C(=O)CC(C)(C)C3)c(C)n1,?,8.28µM,.,.,.,.
O=C(/C=C/c1ccc(I)cc1)c1ccc(B(O)O)cc1,/,/,16,29,/,/
Nc1nc(-c2ccc3c(c2)CCO3)cs1,.,?,98,38,.,/
SMILES,Pf growth 48h,Pf growth 96h,Shiga toxin inh,CHX counter,SARS PLpro yeast,NS1 inh
CCC(=O)Nc1nc(C)c(-c2csc(Nc3ccc(S(=O)(=O)Nc4cc(C)on4)cc3)n2)s1,/,.,.,.,.,.
Cc1nc(-c2ccccc2)sc1C(N)=O,.,.,.,.,.,.
COc1ccc(C2CN=NC23CCCc2ccccc2C3=O)cc1 (stereo unspecified),3.7µM,2.6µM,.,.,.,.
COc1ccc(N(CC(=O)NCc2cccs2)S(=O)(=O)c2c(C)nn(C)c2C)cc1,/,?,.,.,.,.
Cc1ccc(-c2c(C(=O)N/N=C/c3sccc3C)nnn2-c2nonc2N)cc1,?,0.93µM,.,.,.,.
CC(C)(CNC(=S)NCCc1ccccc1)CNC(=S)NCCc1ccccc1,13.1µM,?,.,.,.,.
